Records with an inconclusive call do not appear. Active and inactive are the calls of the source. The calls were made as follows, unless noted: active = hit-call score of the fitted dose curve at least 0.9, where 1 is the maximum; inactive = score below 0.9.

Test [1] deals with Paired box protein Pax-6 (Homo sapiens) (UniProt P26367). Kind of test: ATG_Pax6_CIS: Attagene CIS-FACTORIAL HepG2 Assay for human Paired Box 6 (PAX6) (AID 2282956). As to conditions: HepG2 CIS-FACTORIAL PAX6 reporter transcription, RNA readout; actives raise or lower the signal. In outline: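 Transient MRTU transfection of HepG2 → compound exposure 24 h → TriZol RNA, oligo(dT) RT → PCR, 6-FAM primer extension, HpaI cut → capillary electrophoresis; activity fitted both directions against DMSO.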

Test [2] can be described thus: ATG_PXRE_CIS: Attagene CIS-FACTORIAL HepG2 Assay for human Pregnane X Receptor Element (PXRE) (AID 2282957). As to conditions: HepG2 Attagene CIS-FACTORIAL PXRE reporter, mRNA; actives raise or lower the signal. In outline: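 Transiently transfected HepG2 cells were dosed and incubated for 24 h. RNA was then isolated, DNase-treated, reverse-transcribed and reporter sequences amplified. Labeled, HpaI-digested fragments were quantified by capillary electrophoresis against DMSO.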

A short description of test [3]: ATG_PPRE_CIS: Attagene CIS-FACTORIAL HepG2 Assay for human Peroxisome Proliferator-activated Response Element (PPRE) (AID 2282958). As to conditions: HepG2 PPRE cis-element reporter, Attagene transcription factor profiling; actives raise or lower the signal. In outline:
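PPRE activity in HepG2: transient cis-reporter transfection, 24 h compound incubation, reporter mRNA by RT-PCR and CE fluorescence; gain/loss fitted against DMSO.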

Test [4] in a line: ATG_RORE_CIS: Attagene CIS-FACTORIAL HepG2 Assay for human RAR-related Orphan Receptor Element (RORE) (AID 2282959). As to conditions: HepG2 Attagene cis-factorial RORE reporter, mRNA; actives raise or lower the signal. In outline:
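A 24-hour exposure of transfected HepG2 hepatoma cells precedes RNA isolation and reporter RT-PCR. Labeled products are digested with HpaI and resolved by capillary electrophoresis, with gain or loss of signal scored relative to DMSO.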

Test [5] is described as follows: ATG_Sox_CIS: Attagene CIS-FACTORIAL HepG2 Assay for human SRY-box transcription factor (SOX) (AID 2282960). As to conditions: HepG2 Attagene cis-factorial SOX reporter, mRNA; actives raise or lower the signal. In outline: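 HepG2, cis reporter units, 24 h exposure. Reporter mRNA: RT-PCR → FAM labelling → HpaI → CE fluorescence. Bidirectional fit vs DMSO.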
Test [6] has as its target Transcription factor Sp1 (Homo sapiens) (UniProt P08047). Put plainly: ATG_Sp1_CIS: Attagene CIS-FACTORIAL HepG2 Assay for human Specificity Protein 1 (Sp1) (AID 2282961). The note with it: HepG2 Sp1 cis-reporter transcription, actives raise or lower the signal. In outline:
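Liver-derived HepG2 cells, cis-element reporter library, 24 h treatment; RNA isolated, cDNA amplified with reporter-specific primers, FAM-labeled fragments sized on capillary analyzer. DMSO baseline, bidirectional curve fit.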

Test [7] in a line: ATG_SREBP_CIS: Attagene CIS-FACTORIAL HepG2 Assay for human Sterol Regulatory Element Binding (SREBP) (AID 2282962). The note with it: HepG2 Attagene cis-factorial SREBP reporter, mRNA; actives raise or lower the signal. Put shortly: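 Transfected HepG2 (cis-regulated reporter library, endogenous TFs) → compound 24 h → total RNA → oligo(dT) RT → reporter-specific PCR → FAM primer extension, HpaI cut → CE fluorescence. Fit bidirectional vs DMSO.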

For test [8], the target named is Signal transducer and activator of transcription 3 (Homo sapiens) (UniProt P40763). Kind of test: ATG_STAT3_CIS: Attagene CIS-FACTORIAL HepG2 Assay for human Signal Transducer and Activator of Transcription 3 (STAT3) (AID 2282963). As to conditions: HepG2, Attagene cis-factorial STAT3 reporter transcription; actives raise or lower the signal. In outline:
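HepG2 cells transiently transfected with cis-element-driven multiple reporter transcription units; after 24 h chemical exposure, reporter mRNA measured by RT-PCR, 6-FAM primer-extension labelling, HpaI digestion and capillary electrophoresis. Bidirectional fitting versus DMSO baseline.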

A short description of test [9]: ATG_TA_CIS: Attagene CIS-FACTORIAL HepG2 Assay for human TA Basal Promoter (AID 2282964). As to conditions: HepG2 Attagene CIS-factorial TA basal promoter reporter; actives raise or lower the signal. Put shortly: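 HepG2 cells transiently transfected with multiple reporter units under cis promoter elements, reporting endogenous transcription factor activity; this endpoint tracks the TA basal promoter as background control. Reporter mRNA after 24 h dosing measured by RT-PCR/capillary electrophoresis; bidirectional fits versus DMSO.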

The nature of test [10]: ATG_TCF_b_cat_CIS: Attagene CIS-FACTORIAL HepG2 Assay for human T-Cell-Factor with beta-catenin (TCF/b-cat) (AID 2282965). As to conditions: HepG2 TCF/beta-catenin cis-reporter transcription, actives raise or lower the signal. In outline: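 In this cis-format system, transfected HepG2 cells report endogenous transcription factor activity. Readout after 24 h exposure is reporter transcript abundance from RT-PCR and capillary electrophoresis, analysed for gain or loss of signal versus DMSO.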

The nature of test [11]: ATG_TAL_CIS: Attagene CIS-FACTORIAL HepG2 Assay for human TAL Basal Promoter (AID 2282966).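 Also: background control endpoint measuring basal TAL promoter reporter mRNA not a specific factor.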 The note with it: HepG2 Attagene cis-factorial TAL promoter reporter; actives raise or lower the signal. Put shortly: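 Readout: reporter mRNA, fluorescence by CE. System: HepG2, transient multi-reporter transfection, endogenous TF activity. Exposure: 24 h. Analysis: bidirectional, DMSO-normalized; background control.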

A short description of test [12]: ATG_TGFb_CIS: Attagene CIS-FACTORIAL HepG2 Assay for human Transforming Growth Factor (TGF) (AID 2282967). The note with it: HepG2 Attagene CIS TGFb reporter, mRNA transcription; actives raise or lower the signal. In outline:
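HepG2 cells transiently transfected with cis-promoter-driven multiple reporter units measure endogenous TF activity; reporter mRNA quantified at 24 h by RT-PCR, FAM labeling, HpaI digestion and capillary electrophoresis. Bidirectional fit vs DMSO.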

Test [13] is described as follows: ATG_VDRE_CIS: Attagene CIS-FACTORIAL HepG2 Assay for human Vitamin D Receptor Element (VDRE) (AID 2282968). The note with it: HepG2 VDRE cis-reporter transcription, actives raise or lower the signal. In outline: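 HepG2 cells transiently transfected with cis-element reporter units, dosed 24 h; reporter mRNA measured by RT-PCR, 6-FAM labeling, HpaI digestion and capillary electrophoresis. Activity fitted bidirectionally against DMSO baseline.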

In test [14] the target is Estrogen receptor (Homo sapiens) (UniProt P03372). Put plainly: ATG_ERa_TRANS: Attagene TRANS-FACTORIAL HepG2 Assay for human Estrogen Receptor alpha (ERa) (AID 2282970; active = hit-call score of the fitted dose curve at least 0.9, where 1 is the maximum). The note with it: HepG2 Attagene TRANS ERa GAL4 reporter, mRNA. In outline: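 Transactivation via ERa-Gal4 chimera in HepG2; 24 hour incubation; reporter mRNA detected by fluorescence RT-PCR and capillary electrophoresis.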

Test [15] has as its target X-box-binding protein 1 (Homo sapiens) (UniProt P17861). Kind of test: ATG_Xbp1_CIS: Attagene CIS-FACTORIAL HepG2 Assay for human X-box Binding Protein 1 (XBP1) (AID 2282972). The note with it: HepG2 XBP1 cis-element reporter, Attagene multiplex; actives raise or lower the signal. In outline: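 HepG2, transient MRTU transfection (cis-promoter driven), 24 h compound exposure. Total RNA → oligo(dT) RT → PCR → 6-FAM labeling → HpaI cut → CE. Bidirectional fit vs DMSO.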

The nature of test [16]: ATG_M_19_TRANS: Attagene TRANS-FACTORIAL HepG2 Assay for M19 Transcription Factor (Internal Marker) (AID 2282974; active = hit-call score of the fitted dose curve at least 0.9, where 1 is the maximum). As to conditions: HepG2 Attagene TRANS-FACTORIAL M19 internal marker reporter. Put shortly: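 Transfected HepG2 (GAL4-UAS MRTUs), 24 h compound, TriZol RNA, DNase-treated RT, reporter PCR, FAM label, HpaI digest, CE fluorescence; gain vs DMSO.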
The target in test [17] is Nuclear receptor subfamily 1 group I member 3 (Homo sapiens) (UniProt Q14994). Put plainly: ATG_CAR_TRANS: Attagene TRANS-FACTORIAL HepG2 Assay for human Constitutive Androstane Receptor (CAR) (AID 2282969; active = hit-call score of the fitted dose curve at least 0.9, where 1 is the maximum;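 also: activators raise reporter mRNA above DMSO so AC50 marks induction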). The note with it: HepG2 Attagene TRANS-FACTORIAL CAR reporter. In outline:
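HepG2 cells transiently transfected with multiplexed GAL4-UAS reporter units expressing chimeric NR-Gal4 proteins; compound exposure 24 h. Reporter mRNA measured by RT-PCR, 6-FAM labelling, HpaI digestion and capillary electrophoresis; gain-of-signal fitted against DMSO baseline.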

Test [18] in a line: ATG_Hpa5_TRANS: Attagene TRANS-FACTORIAL HepG2 Assay for human GAL4-Hpa5 Hepatocyte Transcription Factor Basal Promoter (AID 2282975; active = hit-call score of the fitted dose curve at least 0.9, where 1 is the maximum;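 also: hits are increases in reporter mRNA over DMSO baseline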). The note with it: HepG2 Attagene GAL4-Hpa5 transcription reporter. Put shortly: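 Basal-promoter GAL4 background control within the HepG2 trans-factorial panel of transiently transfected reporter units. Reporter mRNA is measured 24 h after dosing by RT-PCR and capillary electrophoresis, fitted for gain of signal versus DMSO.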

Chain of X-box-binding protein 1 (Homo sapiens) (P17861 whole entry, looked up): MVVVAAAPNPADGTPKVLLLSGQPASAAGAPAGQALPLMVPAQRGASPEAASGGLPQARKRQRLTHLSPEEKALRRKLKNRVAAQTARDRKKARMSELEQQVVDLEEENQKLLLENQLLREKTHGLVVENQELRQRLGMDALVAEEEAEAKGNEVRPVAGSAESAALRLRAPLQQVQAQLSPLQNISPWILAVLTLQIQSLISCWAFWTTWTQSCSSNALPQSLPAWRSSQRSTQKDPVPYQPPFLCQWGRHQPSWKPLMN
Chain of Estrogen receptor (Homo sapiens) (P03372 whole entry, looked up, the tested form may be a part): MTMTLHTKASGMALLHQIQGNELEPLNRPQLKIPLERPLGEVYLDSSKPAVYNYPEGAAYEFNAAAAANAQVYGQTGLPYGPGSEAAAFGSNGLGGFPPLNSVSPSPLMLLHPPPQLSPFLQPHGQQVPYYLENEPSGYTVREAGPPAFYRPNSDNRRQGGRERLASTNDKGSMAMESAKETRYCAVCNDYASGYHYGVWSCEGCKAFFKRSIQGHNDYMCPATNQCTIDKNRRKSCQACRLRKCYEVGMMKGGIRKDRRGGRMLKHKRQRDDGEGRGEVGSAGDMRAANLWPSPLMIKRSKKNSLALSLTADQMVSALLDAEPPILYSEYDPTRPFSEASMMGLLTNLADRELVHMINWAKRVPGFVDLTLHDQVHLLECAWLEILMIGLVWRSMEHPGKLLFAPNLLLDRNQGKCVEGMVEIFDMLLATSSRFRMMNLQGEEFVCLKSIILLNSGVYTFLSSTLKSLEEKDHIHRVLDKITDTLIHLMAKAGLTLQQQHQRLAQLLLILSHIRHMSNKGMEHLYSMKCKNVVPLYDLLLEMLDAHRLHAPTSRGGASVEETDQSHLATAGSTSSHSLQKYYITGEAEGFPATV
Chain of Transcription factor Sp1 (Homo sapiens) (P08047 whole entry, looked up, the tested form may be a part): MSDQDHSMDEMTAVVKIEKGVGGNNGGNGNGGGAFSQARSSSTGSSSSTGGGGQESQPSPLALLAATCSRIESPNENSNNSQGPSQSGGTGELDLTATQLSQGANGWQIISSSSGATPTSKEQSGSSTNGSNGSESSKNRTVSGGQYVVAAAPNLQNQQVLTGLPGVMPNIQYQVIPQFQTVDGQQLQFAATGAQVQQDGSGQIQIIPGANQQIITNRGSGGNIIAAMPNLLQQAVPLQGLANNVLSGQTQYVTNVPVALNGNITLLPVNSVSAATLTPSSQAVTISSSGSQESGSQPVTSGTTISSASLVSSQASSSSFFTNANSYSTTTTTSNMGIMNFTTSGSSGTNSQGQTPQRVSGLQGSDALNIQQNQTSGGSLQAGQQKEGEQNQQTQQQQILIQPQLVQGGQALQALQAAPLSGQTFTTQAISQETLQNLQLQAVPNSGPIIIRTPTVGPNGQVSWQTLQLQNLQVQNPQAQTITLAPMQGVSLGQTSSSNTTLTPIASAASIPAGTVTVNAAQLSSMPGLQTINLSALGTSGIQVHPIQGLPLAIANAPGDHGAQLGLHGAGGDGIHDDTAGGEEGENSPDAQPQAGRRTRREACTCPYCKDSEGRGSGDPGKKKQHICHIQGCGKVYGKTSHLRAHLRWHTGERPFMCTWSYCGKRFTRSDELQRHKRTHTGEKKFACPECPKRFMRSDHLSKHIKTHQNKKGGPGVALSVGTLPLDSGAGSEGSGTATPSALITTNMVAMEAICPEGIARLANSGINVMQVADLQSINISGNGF
Chain of Signal transducer and activator of transcription 3 (Homo sapiens) (P40763 whole entry, looked up): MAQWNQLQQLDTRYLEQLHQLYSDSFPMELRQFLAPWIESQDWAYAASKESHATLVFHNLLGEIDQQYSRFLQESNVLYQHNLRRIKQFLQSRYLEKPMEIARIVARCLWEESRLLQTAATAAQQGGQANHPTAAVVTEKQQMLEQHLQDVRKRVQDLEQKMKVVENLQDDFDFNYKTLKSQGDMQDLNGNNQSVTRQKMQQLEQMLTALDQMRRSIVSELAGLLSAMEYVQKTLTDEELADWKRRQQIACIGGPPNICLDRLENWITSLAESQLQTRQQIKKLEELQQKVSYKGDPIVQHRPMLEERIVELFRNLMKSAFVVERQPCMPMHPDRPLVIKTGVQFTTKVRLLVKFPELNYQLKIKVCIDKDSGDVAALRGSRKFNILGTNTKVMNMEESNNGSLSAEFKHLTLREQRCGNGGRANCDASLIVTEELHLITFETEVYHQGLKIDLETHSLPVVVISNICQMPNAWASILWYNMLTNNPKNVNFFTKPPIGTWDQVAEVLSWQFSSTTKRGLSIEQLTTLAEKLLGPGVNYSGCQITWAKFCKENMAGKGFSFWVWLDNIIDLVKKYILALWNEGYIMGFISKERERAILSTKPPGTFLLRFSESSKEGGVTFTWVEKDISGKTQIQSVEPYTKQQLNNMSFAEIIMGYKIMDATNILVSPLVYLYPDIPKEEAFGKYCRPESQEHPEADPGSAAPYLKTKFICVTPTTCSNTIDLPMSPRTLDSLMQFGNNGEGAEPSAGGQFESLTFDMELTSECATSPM
Chain of Paired box protein Pax-6 (Homo sapiens) (P26367 whole entry, looked up): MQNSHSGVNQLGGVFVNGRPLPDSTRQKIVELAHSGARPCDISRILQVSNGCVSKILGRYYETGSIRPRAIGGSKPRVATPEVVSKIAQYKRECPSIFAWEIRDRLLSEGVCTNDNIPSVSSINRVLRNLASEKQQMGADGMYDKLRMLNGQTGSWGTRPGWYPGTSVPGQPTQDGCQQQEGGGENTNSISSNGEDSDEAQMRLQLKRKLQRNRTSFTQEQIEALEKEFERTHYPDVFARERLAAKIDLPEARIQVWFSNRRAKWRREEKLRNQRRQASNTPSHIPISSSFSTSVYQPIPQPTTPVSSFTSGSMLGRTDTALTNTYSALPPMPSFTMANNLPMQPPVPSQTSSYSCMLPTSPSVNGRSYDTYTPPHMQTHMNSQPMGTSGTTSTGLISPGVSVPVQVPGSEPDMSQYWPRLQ
Chain of Nuclear receptor subfamily 1 group I member 3 (Homo sapiens) (Q14994 whole entry, looked up, the tested form may be a part): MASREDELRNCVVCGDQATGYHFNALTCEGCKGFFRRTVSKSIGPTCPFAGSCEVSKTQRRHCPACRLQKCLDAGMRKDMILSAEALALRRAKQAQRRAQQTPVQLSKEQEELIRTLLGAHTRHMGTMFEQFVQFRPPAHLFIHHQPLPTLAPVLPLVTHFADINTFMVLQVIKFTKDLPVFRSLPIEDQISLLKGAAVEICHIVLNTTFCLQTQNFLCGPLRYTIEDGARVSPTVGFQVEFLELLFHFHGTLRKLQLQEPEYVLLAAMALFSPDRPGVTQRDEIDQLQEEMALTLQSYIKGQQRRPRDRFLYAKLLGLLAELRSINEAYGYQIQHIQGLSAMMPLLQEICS

As to `CC1=C2C[C@H]3[C@@H](CC=C4C[C@@H](O)CC[C@@]43C)[C@@H]2CC[C@]12O[C@@H]1C[C@H](C)CN[C@H]1[C@H]2C`, the AC50 in [1] is 13.5 µM (active); in [4] it was 12.9 µM (active); in test [6], 12.8 µM (active); in test [9], 12.7 µM (active). Also, the molecule was called inactive in test [2], in [3], in [5], in [7], in test [8] and in test [10]. The call in [11], in test [12], in [13], in test [14] and in [15] was inactive.
Turning to `C1CC2OC2CC1C1CO1` (centres undefined), the result in test [1], in [3], in [4], in [5], in [6] and in [7] was inactive. Further, the molecule was classed as inactive in test [8], in test [9], in [10], in [11], in test [12] and in [13]. Also, the molecule was called inactive in test [15] and in test [16]. The AC50 in [2] is 59.2 µM (active).
For `CCCN(CCC)N=O`, the result in test [1], in [2], in test [3], in test [4], in test [5] and in test [6] was inactive. Besides, the call in test [7], in [8], in test [9], in test [10], in [11] and in test [12] was inactive. In addition, the call in test [13], in [14] and in test [15] was inactive.
For the molecule `Nc1ccc(-c2ccc(N)cc2)cc1`, the molecule was classed as inactive in [1], in test [2], in test [4], in [5], in [6] and in [7]. The outcome in test [8], in test [9], in test [10], in test [11], in test [12] and in [13] was inactive. In addition, the molecule was classed as inactive in [17] and in test [15]. Besides, the AC50 in test [14] was 38 µM (active).
For `Cc1cccc(C)c1N`, the result in test [1], in test [2], in test [3], in [4], in [5] and in test [6] was inactive. In addition, the outcome in test [7], in [8], in [9], in test [10], in test [11] and in test [12] was inactive. For the same molecule, the molecule was called inactive in test [15].
`CN(C)c1nc(=O)n(C2CCCCC2)c(=O)n1C`: the call in [1], in [3], in test [4], in [5], in test [6] and in test [7] was inactive. For the same molecule, the outcome in [8], in [9], in test [10], in test [11], in [12] and in [13] was inactive. Also, the outcome in test [14], in test [15] and in test [18] was inactive. In addition, the AC50 in [2] was 50 µM (active).

For orientation: AC50 means the midpoint of the concentration-response curve, whichever way the signal moves.
